TDP1 cell noCPT: qHTS for Inhibitors of human tyrosyl-DNA phosphodiesterase 1 (TDP1): qHTS in cells in absence of CPT | DT40 Tdp1-/- hTDP1 cells, no CPT, ATP luminescence, 48 h | Potency, µM (doses to about 46.2 µM), for inactives: at the top dose activity change, negative = growth inhibition, most hits filed as inhibitors | hit rate 15% among 420,000; further: potency means the concentration at half of the fitted maximal effect; on the % scale 0 is the no-effect control and ±100 the full control effect; nearly all actives have a fitted effect of over 55% in size
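Compound effects on proliferation are scored in DT40 Tdp1-/-;hTDP1 cells in the absence of CPT. ATP levels (CellTiter-Glo luminescence) are recorded after a ≥48 hr, 37 °C incubation.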
SW480 rerep: induces DNA re-replication in SW480 colon adenocarcinoma cells; SW480 DNA re-replication, Hoechst DNA content imaging, 48 h; Potency, µM (series often up to 46.1 µM), inactives show at the top dose re-replication activation, actives largely listed as activators; hit rate 1.8% among 340,000; further: potency means the concentration at half of the fitted maximal effect; % of control where 0% means no effect; nearly all actives have a fitted effect of over 55% in size
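Hoechst fluorescence of nuclei (405 nm excitation, 500-530 nm emission) measured by plate-scanning imager after 48 hr compound exposure at 37 C; re-replication scored as increased number of nuclei with elevated intensity.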
BCR signal inh: inhibitors of chronic active B-cell receptor signaling; ABC-DLBCL IkBa-CBG/CBR reporter, luminescence ratio, 4 h; Potency, µM (series often up to 46.1 µM), for inactives: top-dose activity change, negative = inhibition, usual class: inhibitors; hit rate 0.05% among 340,000; active means well fitted inhibition curve with a large enough effect in the signal ratio, with a control signal flat, not every such curve was filed as active; inconclusive means small, poorly fitted or top-dose-only effect, or effect the other way, or a change in a side signal; the % refers to the signal ratio;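 further: potency means the concentration at half of the fitted maximal effect; plate controls were basal doxycycline-induced cells for no effect and cells given 10 µM MG132 for full effect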
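Compounds up to 46 uM were incubated four hours with TMD8 cells whose green CBG68 luciferase is fused to IkappaBalpha; red CBR luminescence normalised the signal, and concentration-effect curves were fitted to fusion, red and ratio data.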
TDP1 cell CPT: growth inhibition of DT40 Tdp1-/-;hTDP1 cells with camptothecin (screen for TDP1 inhibitors). chicken DT40 Tdp1-/-;hTDP1 cells + 20 nM CPT, ATP luminescence, 48 h. Potency, µM (titrated, usually from 46.2 µM), for the others: at the highest dose activity change, negative = growth inhibition, actives largely listed as inhibitors. hit rate 12% among 420,000; further: potency means the concentration at half of the fitted maximal effect; on the % scale 0 is the no-effect control and ±100 the full control effect; nearly all actives have a fitted effect of over 55% in size
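Cell growth measured by CellTiter-Glo luminescence after a minimum 48 h, 37 C compound exposure with 20 nM CPT in Tdp1-knockout DT40 cells stably expressing hTDP1, seeded 400/well; qHTS titration format.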
IL-1B inflam inh: blocks inflammasome-driven IL-1 beta release; hit rate 4.7% among 360,000; activity change, % at 57.5 µM; THP-1 LPS/ATP IL-1B secretion, AlphaLISA, 16 h; active compounds read low; in the data active means activity change below about -50%; inconclusive means mostly about -30% to -49%; further: on the % scale 0 is the no-effect control and ±100 the full control effect
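Secreted IL-1B measured by AlphaLISA bead assay after 16 h compound exposure of THP-1 cells; compounds (final up to 57.5 uM) added 1 h before LPS (250 ng/mL) and ATP (1.25 mM) stimulation; lower signal means less secretion.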
MCF10A rereplic: induces DNA re-replication in MCF 10a normal breast cells | AID 624296 | hit rate 2.9% among 350,000 | MCF 10A DNA re-replication, Hoechst nuclear intensity, 48 h | Potency, µM (doses to about 46.1 µM), without a hit: at the highest dose activity, positive = re-replication, usual class: activators; further: potency means the concentration at half of the fitted maximal effect; % of control where 0% means no effect; nearly all actives have a fitted effect of over 50% in size
The depositor's hits bear a star; i = inactive; ? = inconclusive; · = no result given; [ ] = remark or other dose. Rows were chosen to be rich in hits. Some 19% of all compounds tested hit in one or more screens of this group. Unless noted, the call rests on the fitted dose curve; in most records, active means well fitted curve in the direction sought with a large enough effect; inconclusive means small, poorly fitted or top-dose-only effect, or another doubt; inactive means no such curve, though single readings can be large; an effect the other way counts as inactive or inconclusive.

SMILES	TDP1 cell noCPT	SW480 rerep	BCR signal inh	TDP1 cell CPT	IL-1B inflam inh	MCF10A rereplic
CC1=C(C(=O)Nc2ccc(C)cc2C)C(c2ccccc2[N+](=O)[O-])n2ncc(C(=O)Nc3ccccc3)c2N1 (centres undefined)	26µM*	·	·	?	·	·
COc1ccc(-c2ccc(C(=O)N(C)Cc3csc(C)n3)c(N3CCC(N4CCc5ccccc5C4)CC3)n2)cc1	-21%	·	·	8%[9.04 µM]	·	·
COc1cc(CN(CCc2c(C)[nH]c3ccc(C)cc23)C(=S)NC(C)(C)C)cc(OC)c1OC	16µM*	?	?	21µM*	-25	-3%
CC(=O)c1cc(-c2ccc(F)cc2)n(CCC(=O)Nc2nc3ccc(C)cc3s2)c1C	16µM*	·	?	26µM*	·	·
CC(NCC(O)COc1ccc(Br)cc1)c1ccccc1 (centres undefined)	?	-13%	5%	?	?	-2%
Cc1c(C)n(C)c2ccc(C(=O)NCCCN3CCN(c4ccccc4F)CC3)cc12	?	?	14%	9.2µM*	-1	4%
O=C(NC1CCCC1)C(C1CC1)n1c(-c2ccccn2)nc2ccccc21 (centres undefined)	7.3µM*	·	·	9.2µM*	-5	·
COCCCNc1nc2ccccc2nc1NS(=O)(=O)c1cc(Cl)ccc1Cl	?	-10%	-3%	?	0	-8%
CC(C)CN(C(=O)CCC(=O)OCc1ccc(Cl)cc1Cl)c1c(N)n(CC(C)C)c(=O)[nH]c1=O	?	-5%	-3%	?	-10	10%
O=C(Nc1ccccc1)Nc1ccc2ncoc2c1	-15%	-12%	?	3%	-63*	-12%
COc1ccc(Cl)cc1C1=NOC2(CCC2)C(=O)N1Cc1ccc(NC(C)=O)cc1	?	·	·	?	0	·
O=C(Nc1cccc(Cl)c1N1CCOCC1)c1ccc([N+](=O)[O-])o1	?	7%	0%	?	-15	19%
COc1ccc(-n2nc3c(N4CCCC(C(=O)NCc5ccccc5C)C4)nnc(C)c3c2C)cc1 (centres undefined)	5.2µM*	·	?	2.9µM*	·	·
COc1ccc(OC)c(NC(=O)CSc2nnc3ccc(-c4ccccn4)nn23)c1	?	-4%	1%	?	-4	0%
COc1ccc(NC(=S)c2ccccc2)cc1	-22%	5%	1%	-8%	-82*	-4%
CCN(CC)C1CCN(C(=O)c2cc(COc3ccc(-n4cncn4)cc3)on2)C1 (centres undefined)	2%	?	0%	0%	i	?
Cc1cc(F)ccc1-c1cc(C(=O)NCC2CCCCC2)[nH]n1	?	·	·	21µM*	?	·
CC(=O)c1c(C)[nH]c2ccccc2c1=O	-16%	2%	9%	0%	25	-2%
Cc1ccccc1CN1CCN(C(=O)c2ccc(S(=O)(=O)NCc3ccco3)cc2)CC1	?	0%	1%	?	6	?
N#CC1(NC(=O)CSc2nnc(C3CC3)n2C2CC2)CCCCC1	17%	-4%	1%	-10%	-5	-4%
CC(CC(=O)Nc1ccccc1C(F)(F)F)c1ccccc1 (centres undefined)	-23%	2%	?	-11%	-5	-1%
CC(C)Cn1c(N)c(C(=O)COC(=O)C2CC(=O)N(Cc3ccccc3Cl)C2)c(=O)n(C)c1=O (centres undefined)	16µM*	-1%	-4%	?	-61*	8%
C[C@H](CO)N1C[C@H](C)[C@@H](CN(C)S(=O)(=O)c2cccs2)Oc2c(NS(=O)(=O)c3ccccc3)cccc2C1=O	-10%	-50%[9.22 µM]	0%	-17%	-6	6%
CC(C)(C)NC(=O)CSC(=Nc1ccc(F)cc1)NC#N	?	-2%	-12%	-19%	-97*	?
COc1cc(/C=N/NC(=O)C2(O)c3ccccc3-c3ccccc32)ccc1O	4%	8%	-15%	-7%	9	-1%
SMILES	TDP1 cell noCPT	SW480 rerep	BCR signal inh	TDP1 cell CPT	IL-1B inflam inh	MCF10A rereplic
CCOCCCn1c(SCC(=O)Nc2ccccc2Cl)nc2c(oc3ccccc32)c1=O	7.3µM*	·	·	?	·	·
O=C(Nc1ccc(F)c(Cl)c1)C1CCCN(S(=O)(=O)c2cccc3nsnc23)C1 (centres undefined)	23µM*	·	·	16µM*	·	·
CC(NC(=O)c1ccco1)C(=O)N1CCN(c2cccc(C(F)(F)F)c2)CC1 (centres undefined)	10µM*	-20%	-3%	13µM*	0	0%
C/C(=N\NC(=O)c1nn(C)c(C)c1Br)c1ccc(NC(=O)c2ccoc2C)cc1	-26%	-2%	?	-18%	-11	-3%
CC(C)c1ccc(CC(=O)N2CCC2(C)C(=O)NS(=O)(=O)c2cccc(C#N)c2)cc1 (centres undefined)	-2%	·	·	0%	17	·
Cc1ccc(S(=O)(=O)OCCC2=CC(=O)CCN2Cc2ccccc2)cc1	?	-10%	5%	16µM*	-28	0%
COc1ccc(CN(C)CC(=O)NC2CCCc3ccccc32)cc1OC (centres undefined)	?	4.1µM*	-2%	-5%	39	?
CN(C)CCNC(=O)/C(=C/c1ccc(-c2ccc(Cl)cc2)o1)NC(=O)c1ccccc1	?	?	-14%	?	-93*	?
COc1ccc(-c2ccc3c(c2)O[C@H](CN(C)C(=O)Nc2ccccc2F)[C@@H](C)CN([C@H](C)CO)S3(=O)=O)cc1	16µM*	·	·	23µM*	12	·
CCN(CC)c1cc(C)c2cc(NC(=O)c3cccc(OC)c3OC)ccc2n1	6.5µM*	·	·	16µM*	·	·
CC(=O)c1c(C)n(-c2cccc(Cl)c2)c2ccc(OC(=O)c3ccccc3)cc12	29µM*	·	·	?	·	·
COc1ccccc1NC(=O)CSc1nnc(-c2nonc2NC(C)=O)n1-c1ccccc1	23µM*	·	·	?	·	·
CCN1C(=O)[C@H]2[C@@H](c3ccc(-c4ccc(Cl)c(Cl)c4)c(OC)c3)N[C@@](C)(C(=O)OC)[C@H]2C1=O	6.5µM*	-3%	0%	4.6µM*	-17	?
O=C(c1cc2nc(-c3ccco3)cc(C(F)(F)F)n2n1)N1CCc2ccccc2C1	23µM*	21%	9%	?	6	29%

Compound activity from PubChem BioAssay.
